For 30 compounds, growth results are on record in PubChem BioAssay (NCI).

About 83,000 compounds went through this panel and 20% of them were active in at least one assay; those are over-represented in the sample as a whole.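 The endpoint reported here, percent growth, reads 100 for growth as untreated, 0 for no net growth and -100 for all cells dead.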 Unmarked numbers belong to inactive results. Calls of active or inactive are those of the source. The calls were made as follows: active = growth percent below 10; inactive = the rest.

What all share (test): NCI-60 one-dose screen, 48 h (100 = growth as untreated, 0 = no growth, -100 = all killed)
Common to all, as to conditions: 10 µM unless noted

The test system of assay [1] is SK-MEL-2 melanoma.
Assay [2] relates to EKVX NSCLC.
Assay [3] deals with SN12C renal.
The test system of assay [4] is UO-31 renal.
Assay [5] has as its system ACHN renal.
Assay [6] deals with CAKI-1 renal.
Assay [7] relates to CCRF-CEM leukemia.
Assay [8] concerns MOLT-4 leukemia.
For assay [9], the system named is A498 renal.
In assay [10] the test system is TK-10 renal.

With `O=C1/C(=C/c2ccc([N+](=O)[O-])cc2)Oc2ccc(O)cc21`, the growth in assay [1] was 104%; in [2], 91.9%; in [3], 85.8%; in assay [4], 70.4%; in assay [5], 82.3%; in [6], 5.52% (active). Also, the growth in assay [7] is 72.5%; in [8] it was 18.7%.

With `O=c1c2c(=NCCN3CCCC3)cc3c(=O)n(CCCN4CCOCC4)c(=O)c4ccc(c(O)n1CCCN1CCOCC1)c2c4-3`, the growth in assay [1] was -27.2% (active); in assay [2], -12.8% (active); in assay [3], 4.69% (active); in assay [4], 0.795% (active); in [5], 2.23% (active); in assay [6], 8.73% (active). Moreover, the growth in assay [9] is -78.9% (active); in [7], 1.35% (active); in assay [8], 2.58% (active).

For `N#C/C(=C\c1ccc[nH]1)c1cc2ccccc2[nH]1`, the growth in [1] was 65.9%; in assay [2], 37.4%; in assay [3] it was 72.3%; in assay [4], 55%; in assay [5], 69.7%; in assay [6], 52.4%. Moreover, the growth in assay [9] was 69.2%; in assay [7], 52%; in assay [8], 62.9%.

Regarding `Cn1c(=O)c2c(-c3ccccc3F)n(-c3ccc4c(c3)OCO4)cc2n(C)c1=O`, the growth is 133% in assay [1]; 87.6% in [2]; 90.4% in assay [3]; 82.4% in assay [4]; 115% in assay [10]; 89.6% in assay [6]. Moreover, the results for the growth in [9] and in assay [8] were 69.5% and 72.9%, respectively.

Take `COc1cc2cc(Oc3ccc(NC(=O)Nc4cccc(C(F)(F)F)c4)cc3)c(C)nc2cc1OCCN1CCCCC1`: the growth is -65.9% (active) in [1]; 27.5% in assay [2]; -88.9% (active) in assay [3]; -92.1% (active) in [4]; -73.3% (active) in assay [5]; -77.7% (active) in [6]. The growth in assay [9] is 51%; in [7], 1.49% (active); in assay [8], -54.9% (active).

As to `COc1ccc(Sc2ccc3[nH]c(=O)nc(N)c3c2)cc1`, the growth in assay [1] is 104%; in assay [2] it was 95.5%; in assay [3] it was 101%; in assay [4], 99.2%; in [5], 107%; in assay [6], 106%. For the same compound, the results for the growth in [9], in assay [7] and in assay [8] were 98.6%, 95.3% and 97.7%, respectively.

Consider `Nc1cccc2c(=S)c3ccccc3[nH]c12`, for which the growth is 87.5% in [1]; 93.6% in assay [2]; 90.6% in assay [3]; 56.4% in assay [4]; 192% in assay [10]; 64.5% in assay [9]. Further, the growth in assay [7] is 100%; in assay [8], 104%.

For `c1ccc(-c2n(Cc3ccc4ccccc4c3)c3ccccc3[n+]2Cc2ccc3ccccc3c2)cc1`, the growth in assay [1] was -36.1% (active); in [2], 3.45% (active); in assay [3] it was -79.4% (active); in assay [4], -79.7% (active); in assay [5], -4.48% (active); in [6], -44.7% (active). The growth in assay [9] was -40.6% (active); in assay [7] it was 2.6% (active); in [8], -21.8% (active).

`COc1ccc(OC2=CC(=O)c3ccc(C)nc3C2=O)cc1`: the growth was 99.5% in [1]; 96.5% in assay [2]; 88.3% in assay [3]; 92.3% in [4]; 112% in assay [10]; 82.5% in assay [6]. The values for the growth in assay [7] and in assay [8] were 18.5% and 66.5%, respectively.

Turning to `O=C(CCc1nnc2sc(-c3ccccc3)nn12)c1nc2ccccc2[nH]1`, the growth in [1] was 104%; in assay [2] it was 99.5%; in assay [3], 86.6%; in [4] it was 77.5%; in assay [5] it was 101%; in [6], 103%. For the same compound, the growth in [9] was 80.4%; in assay [8] it was 78.4%.

As for `COc1cc(C(=O)/C=C/c2c(-c3cccs3)nc3sccn23)cc(OC)c1OC`, the growth is -3.21% (active) in assay [1]; 4.03% (active) in [3]; 10.2% in assay [4]; 3.46% (active) in assay [10]; 12.4% in assay [5]; -29% (active) in [6]. In addition, the values for the growth in [9], in assay [7] and in assay [8] were -26.3% (active), 10.8% and -1.21% (active), respectively.

As for `COc1cc2nc(N3CCC[C@H](NC4=CC(=O)c5ccccc5C4=O)C3)nc(N)c2cc1OC`, the growth in assay [1] is 111%; in [3] it was 65.4%; in [4], -76.1% (active); in assay [10] it was -72.6% (active); in [5], -100% (active); in assay [6], -56.6% (active). Also, the growth was 93% in assay [9], -23.5% (active) in assay [7] and -41.3% (active) in assay [8].

For the compound `Clc1ccc(Nc2ccnc(N3CCN(c4ccnc5cc(Cl)ccc45)CC3)n2)cc1`, the growth is 73.7% in assay [1]; 51.4% in assay [3]; -8.75% (active) in assay [4]; 60.9% in assay [10]; 41.9% in assay [5]; 34.8% in assay [6]. For the same compound, the growth in assay [9] was -1.58% (active); in assay [7], 38.4%; in assay [8] it was 31.9%.

On to `CCN(CC)c1ccc(/C=C(\C#N)c2cc3ccccc3[nH]2)cc1`, for which the growth in assay [1] is 43.3%; in assay [2] it was 71.5%; in assay [3], 69.4%; in assay [4], 81.1%; in assay [5] it was 70.7%; in [9], 52.7%. Besides, the results for the growth in [7] and in assay [8] were 50.9% and 37.8%, respectively.

On to `Brc1ccccc1Nc1ccc2nnc(-c3ccncc3)n2n1`, for which the growth in assay [1] was 98%; in assay [3], 101%; in assay [4], 82.1%; in assay [10], 114%; in assay [5] it was 97%; in [6] it was 87.1%. For the same compound, the values for the growth in assay [9], in assay [7] and in assay [8] were 101%, 85% and 92.6%, respectively.

On to `CCCCC(=O)N/N=C/c1cc(I)cc(I)c1O`, for which the growth in [1] was 64.3%; in assay [3], 56.3%; in [4] it was 34.9%; in assay [10] it was 49.3%; in assay [5] it was 23.6%; in assay [6], 21.6%. Further, the growth in assay [9] was 70.4%; in assay [7], 14.9%; in assay [8] it was 28.2%.

For the compound `CSc1nnc(-c2sc3nnc(-c4ccccc4)c(-c4ccccc4)c3c2O)o1`, the growth was 102% in assay [1]; 77.5% in assay [2]; 75.7% in [3]; 100% in assay [10]; 83.6% in [5]; 43.5% in [6]. The growth in assay [7] was 47.4%; in assay [8] it was 61.8%.

With `COc1ccc(-n2ncc3c2ccc2cc(S(=O)(=O)c4ccccc4)c(=O)n(C)c23)cc1`, the growth in assay [1] was 96.3%; in assay [3], 101%; in assay [4] it was 94.4%; in assay [10], 86.3%; in [5] it was 75.4%; in assay [6], 89.3%. Also, the results for the growth in assay [9], in [7] and in [8] were 70.5%, 96.6% and 103%, respectively.

As for `O=C(CCCCCCC(=O)Nc1ccc2c(c1)/C(=C/c1ccc[nH]1)C(=O)N2)NO`, the growth in assay [1] was 37%; in assay [3], 12.2%; in assay [4], 6.77% (active); in assay [10], 5.62% (active); in assay [5], 4.49% (active); in assay [6] it was 2.67% (active). For the same compound, the growth is -59.3% (active) in [9], 6.86% (active) in assay [7] and 4.16% (active) in assay [8].

With `CCOc1ccc(/C=N\N2CCCCCC2)cc1OCC`, the growth in assay [1] was 103%; in [2] it was 76.8%; in [3], 82.7%; in assay [10], 97.7%; in assay [5], 88.7%; in assay [6], 90.8%. Besides, the growth in [7] was 102%; in assay [8], 106%.

With `C=C(C)COC(=O)c1ccccc1C(=O)OCC1(C)CO1` (centres undefined), the growth in assay [1] was 97.5%; in assay [2], 103%; in assay [3], 95.9%; in assay [10], 102%; in assay [5], 105%; in assay [6] it was 96.6%. Besides, the figures for the growth in assay [9], in assay [7] and in [8] were 108%, 97.2% and 99.7%, respectively.

For `COC(=O)C1C2CC3c4[nH]c5cc(OC)ccc5c4CCN3CC2CC(OC2CCCCO2)C1OC` (centres undefined), the growth was 106% in assay [1]; 108% in assay [3]; 92.8% in assay [4]; 104% in assay [10]; 99.6% in [5]; 83.2% in [6]. The growth in assay [9] is 82.8%; in assay [7] it was 89.2%; in assay [8], 99.2%.

`COc1ccc(-c2nc(Nc3ccc(F)cc3)nc(Nc3ccc4c(c3)nc(C)n4Cc3ccccc3)n2)cc1`: the growth in assay [1] is 48.2%; in assay [3], 48.4%; in assay [4], 29.3%; in [10] it was 74.9%; in assay [5] it was 37.1%; in [6], 83.2%. The growth in [9] was 72.7%; in [7], -6.22% (active); in assay [8], -9.61% (active).

Turning to `CCN(CC)c1ccc2c(c1)OS(=O)(=O)N=C2`, the growth in assay [1] is 113%; in assay [2], 88%; in [3], 100%; in assay [4] it was 82.6%; in [5], 102%; in [7] it was 106%. Moreover, in [8], the growth was 110%.

As for `c1ccc2cc(Cn3c(-c4ccc5ccccc5c4)[n+](Cc4ccc5ccccc5c4)c4ccccc43)ccc2c1`, the growth in [1] was -67.7% (active); in assay [2], -11.7% (active); in assay [3], -88.2% (active); in [4], -77.1% (active); in [5] it was -51.5% (active); in assay [9], -64% (active). Moreover, the results for the growth in assay [7] and in assay [8] were -4.24% (active) and -35.4% (active), respectively.

As for `COc1cccc(-c2ccc3c(c2)C2CCN(Cc4ccccc4)C3C2)c1` (centres undefined), the growth was 61.5% in [1]; 90.4% in [3]; 51.6% in [4]; 92.4% in assay [10]; 93.2% in assay [5]; 78.4% in assay [6]. For the same compound, the growth in assay [9] was 65%; in assay [7] it was 63.8%; in assay [8], 68.8%.

With `Cc1ccc(S(=O)(=O)c2ccc3[nH]c(=O)[nH]c(=O)c3c2)cc1`, the growth was 100% in assay [1]; 97.7% in assay [3]; 96.1% in [4]; 93.8% in assay [10]; 109% in assay [5]; 97.1% in assay [6]. For the same compound, the values for the growth in assay [9], in [7] and in [8] were 102%, 91.4% and 94.6%, respectively.

`C=C(C)CCCC(C)CC#N` (centres undefined): the growth is 97.4% in [1]; 103% in assay [3]; 83.6% in assay [4]; 99% in assay [10]; 103% in assay [5]; 98.5% in [6]. Moreover, the growth in assay [9] is 103%; in assay [7] it was 96.1%; in [8], 101%.

For `COc1cc(CNCCN2C(=O)c3ccc4c5c(ccc(c35)C2=O)C(=O)N(CCNCc2cc(OC)c(OC)c(OC)c2)C4=O)cc(OC)c1OC`, the growth in assay [1] was -82.3% (active); in assay [3] it was -87.7% (active); in assay [4], -70.2% (active); in assay [10] it was -87.1% (active); in assay [5], -92.2% (active); in assay [6] it was -70% (active). The growth is -92.7% (active) in [9], -20.7% (active) in [7] and -4.82% (active) in [8].

Regarding `CC1SC(c2ccc(Cl)cc2)N(CCc2cccs2)C1=O` (centres undefined), the growth in assay [1] was -72.8% (active); in assay [3], -75.6% (active); in [4] it was 1.81% (active); in assay [10], -16.5% (active); in assay [5], -6.58% (active); in assay [6], -33.6% (active). Also, the growth in [9] is -13.7% (active); in assay [7], 10.1%; in assay [8], -4.19% (active).
